# This is one part of a sample in which the strongest signals are shown more often than they occur.
# B1: AT1G80310(18) (Arabidopsis thaliana), Q0WP36 (protein)
# chain: METTTTPLLPGDRSRCGWLRRRLRLKNPLSSELSGAVGDLGTFIPIVLTLTLVSNLDLSTTLIFTGFYNIATGLLFDIPMPVQPMKSIAAVAVSESPHLTPSQIAAAGASTAATLLLLGATGAMSFLYNIIPLPVVRGVQLSQGLQFAFTAIKYVRFNYDTATLKPSSSPRIWLGLDGLILALAALLFIILSTGSGNDREAEDGDLAETSSNESQSRRRRLRLLSSIPSALIVFALGLVLCFIRDPSIFKDLKFGPSKFHILRISWDDWKIGFLRAAIPQIPLSVLNSVIAVCKLSNDLFDKELSATTVSISVGVMNLIGCWFGAMPVCHGAGGLAGQYRFGARSGLSVIFLGIGKLIVGLVFGNSFVRILSQFPIGILGVLLLFAGIELAMASKDMNSKEDSFIMLVCAAVSMTGSSAALGFGCGVVLYLLLKLRTLDCSSVTLFSRSSDESQVDSEAAPRDV
# Columns and labels:
# Assay in all cases: glycan array binding signal (z-score within array); higher = stronger binding
# Conditions in all cases: glycan notation: IUPAC condensed, linker removed
# [1] = biological target: Gal(b1-4)GlcNAc(b1-3)Gal(b1-4)GlcNAc(b1-6)[Gal(b1-3)]GalNAc
# Method in brief: (§1)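 The binding signal is a Z-score computed within each array and averaged over linkers. Arrays of the same protein sequence at different concentrations or buffers were also averaged together. Data originate from 3228 arrays in the Consortium for Functional Glycomics database, kept only where the protein sequence was available.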
# [2] = biological target: Gal3S(b1-4)[Fuc(a1-3)]GlcNAc6S
# Method in brief: as §1
# Gal3S6S(b1-4)GlcNAc6S = biological target: Gal3S6S(b1-4)GlcNAc6S
# Method in brief: as §1
# Gal6P(b1-4)GlcNAc = biological target: Gal6P(b1-4)GlcNAc
# Method in brief: as §1
# GalNAc(b1-4)GlcNAc = biological target: GalNAc(b1-4)GlcNAc
# Method in brief: as §1
# GalNAc4S6S(b1-4)GlcNAc = biological target: GalNAc4S6S(b1-4)GlcNAc
# Method in brief: as §1
# GalNAc6S(b1-4)GlcNAc = biological target: GalNAc6S(b1-4)GlcNAc
# Method in brief: as §1
# Glc(b1-4)Glc = biological target: Glc(b1-4)Glc
# Method in brief: as §1
# [3] = biological target: GlcNAc(a1-4)Gal(b1-4)GlcNAc
# Method in brief: as §1
# [4] = biological target: GlcNAc(a1-4)Gal(b1-4)GlcNAc(b1-3)Gal(b1-4)GlcNAc(b1-3)Gal(b1-4)GlcNAc
# Method in brief: as §1
# [5] = biological target: GlcNAc(b1-3)Gal(b1-4)GlcNAc(b1-3)Gal(b1-4)GlcNAc
# Method in brief: as §1
# [6] = biological target: GlcNAc(b1-3)Gal(b1-4)GlcNAc(b1-3)Gal(b1-4)GlcNAc(b1-2)Man(a1-3)[GlcNAc(b1-3)Gal(b1-4)GlcNAc(b1-3)Gal(b1-4)GlcNAc(b1-2)Man(a1-6)]Man(b1-4)GlcNAc(b1-4)[Fuc(a1-6)]GlcNAc
# Method in brief: as §1
# [7] = biological target: GlcNAc(b1-6)Gal(b1-4)GlcNAc
# Method in brief: as §1
# [8] = biological target: GlcNAc6S(b1-3)Gal(b1-4)GlcNAc
# Method in brief: as §1
# [9] = biological target: Man(a1-2)Man(a1-3)[Man(a1-2)Man(a1-6)]Man
# Method in brief: as §1
# [10] = biological target: Man(a1-2)Man(a1-6)[Man(a1-3)]Man(a1-6)[Man(a1-2)Man(a1-2)Man(a1-3)]Man
# Method in brief: as §1
# [11] = biological target: Man(a1-3)[Man(a1-6)]Man(b1-4)GlcNAc(b1-4)[Fuc(a1-6)]GlcNAc
# Method in brief: as §1
# [12] = biological target: Neu5Ac(a2-3)Gal(b1-3)GalNAc
# Method in brief: as §1
# [13] = biological target: Neu5Ac(a2-3)Gal(b1-3)GalNAc(b1-4)[Neu5Ac(a2-3)]Gal(b1-4)Glc
# Method in brief: as §1
# [14] = biological target: Neu5Ac(a2-3)Gal(b1-3)GalNAc(b1-4)[Neu5Ac(a2-8)Neu5Ac(a2-3)]Gal(b1-4)Glc
# Method in brief: as §1
# [15] = biological target: Neu5Ac(a2-3)Gal(b1-4)GlcNAc(b1-2)Man(a1-3)[Neu5Ac(a2-3)Gal(b1-4)GlcNAc(b1-2)Man(a1-6)]Man(b1-4)GlcNAc(b1-4)[Fuc(a1-6)]GlcNAc
# Method in brief: as §1
# [16] = biological target: Neu5Ac(a2-3)Gal(b1-4)GlcNAc(b1-3)Gal(b1-4)GlcNAc
# Method in brief: as §1
# [17] = biological target: Neu5Ac(a2-6)Gal(b1-4)GlcNAc(b1-2)Man
# Method in brief: as §1
# [18] = biological target: Neu5Ac(a2-6)Gal(b1-4)GlcNAc(b1-2)Man(a1-6)[Man(a1-3)]Man(b1-4)GlcNAc(b1-4)GlcNAc
# Method in brief: as §1
# [19] = biological target: Neu5Ac(a2-6)Gal(b1-4)GlcNAc(b1-3)Gal(b1-3)GlcNAc
# Method in brief: as §1
# [20] = biological target: Neu5Ac(a2-6)GalNAc(b1-4)GlcNAc6S
# Method in brief: as §1
# [21] = biological target: Neu5Ac(a2-8)Neu5Ac(a2-3)Gal(b1-3)GalNAc(b1-4)[Neu5Ac(a2-3)]Gal(b1-4)Glc
# Method in brief: as §1
# [22] = biological target: Neu5Ac(a2-8)Neu5Ac(a2-8)Neu5Ac(a2-8)Neu5Ac(a2-3)[GalNAc(b1-4)]Gal(b1-4)Glc
# Method in brief: as §1
# [23] = biological target: Neu5Ac9Ac(a2-3)Gal(b1-3)GlcNAc
# Method in brief: as §1
# Neu5Gc(a2-6)GalNAc = biological target: Neu5Gc(a2-6)GalNAc
# Method in brief: as §1
binder,measurement,setting,value
B1,glycan array binding signal (z-score),[1],-0.516
same,glycan array binding signal (z-score),[2],-0.286
same,glycan array binding signal (z-score),Gal3S6S(b1-4)GlcNAc6S,0.953
same,glycan array binding signal (z-score),Gal6P(b1-4)GlcNAc,0.119
same,glycan array binding signal (z-score),GalNAc(b1-4)GlcNAc,3.09
same,glycan array binding signal (z-score),GalNAc4S6S(b1-4)GlcNAc,3.56
same,glycan array binding signal (z-score),GalNAc6S(b1-4)GlcNAc,2.89
same,glycan array binding signal (z-score),Glc(b1-4)Glc,1.3
same,glycan array binding signal (z-score),[3],-0.622
same,glycan array binding signal (z-score),[4],0.229
same,glycan array binding signal (z-score),[5],-0.512
same,glycan array binding signal (z-score),[6],1.31
same,glycan array binding signal (z-score),[7],-0.608
same,glycan array binding signal (z-score),[8],0.436
same,glycan array binding signal (z-score),[9],-0.796
same,glycan array binding signal (z-score),[10],-0.243
same,glycan array binding signal (z-score),[11],-0.517
same,glycan array binding signal (z-score),[12],0.654
same,glycan array binding signal (z-score),[13],-0.383
same,glycan array binding signal (z-score),[14],4.16
same,glycan array binding signal (z-score),[15],-0.895
same,glycan array binding signal (z-score),[16],-0.967
same,glycan array binding signal (z-score),[17],-0.534
same,glycan array binding signal (z-score),[18],-0.892
same,glycan array binding signal (z-score),[19],-0.646
same,glycan array binding signal (z-score),[20],-0.543
same,glycan array binding signal (z-score),[21],-0.86
same,glycan array binding signal (z-score),[22],-0.09
same,glycan array binding signal (z-score),[23],-0.052
same,glycan array binding signal (z-score),Neu5Gc(a2-6)GalNAc,0.551
